Screening results as filed in PubChem BioAssay.
GLP-1R agonist: activates the human GLP-1 receptor; P43220; HEK293 GLP-1R CRE-luciferase, luminescence, 4-6 h; cells express a hypersensitive GLP-1R form; Potency, µM (doses to about 45.6 µM), actives largely listed as activators; actives 0.007% (n = 380,000); AID 624172
Target sequence (P43220 whole entry, looked up): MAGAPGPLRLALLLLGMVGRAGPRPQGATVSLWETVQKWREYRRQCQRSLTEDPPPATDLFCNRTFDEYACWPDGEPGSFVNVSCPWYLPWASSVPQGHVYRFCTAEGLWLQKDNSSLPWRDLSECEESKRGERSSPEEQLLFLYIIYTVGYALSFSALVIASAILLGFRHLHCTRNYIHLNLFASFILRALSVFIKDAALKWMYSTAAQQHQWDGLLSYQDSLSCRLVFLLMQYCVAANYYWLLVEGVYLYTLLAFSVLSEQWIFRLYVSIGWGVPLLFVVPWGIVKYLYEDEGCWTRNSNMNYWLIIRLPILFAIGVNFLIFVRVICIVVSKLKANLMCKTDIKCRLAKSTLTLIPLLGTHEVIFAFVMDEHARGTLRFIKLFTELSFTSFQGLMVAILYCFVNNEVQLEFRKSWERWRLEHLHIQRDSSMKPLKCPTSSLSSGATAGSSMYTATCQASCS
HEK293 tox: cytotoxicity in counter-screen for GLP-1R inverse agonists. actives 0.13% (n = 410,000). Potency, µM (titrated, usually from 38.3 µM), usual class: inhibitors. HEK293 cAMP-luciferase reporter cells, luminescence, 24 h;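 note: loss of luciferase light is scored as toxicity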
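1536-well qHTS counterscreen of the MLSMR; 200 cells/uL, 12 h pre-incubation, 23 nL cpd, 24 h at 37 deg C 5% CO2, luciferase detection reagent, 12 min RT, luminescence. Inhibition = undesired.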
GLP1R inv ag: inverse agonists of human GLP-1 receptor | HEK293 GLP-1R CRE-luciferase, luminescence, 24 h; GLP-1R form is constitutively active | Potency, µM (doses to about 38.3 µM), most hits filed as inhibitors | actives 1.6% (n = 410,000); note: nearly all actives have a fitted effect of over 55% in size
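HEK293 cells stably co-expressing constitutively active GLP-1R and a cAMP-responsive luciferase reporter were seeded in DMEM with 10% Nu serum, given compounds after 12 h, and incubated 24 h at 37 deg C. Luminescence was then read.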
Mito fusion yeast: blocks mitochondrial division or promotes mitochondrial fusion; AID 485298; actives 0.23% (n = 320,000); S. cerevisiae fusion-defective mutant growth rescue, CellTiterGlo 48 h; Potency, µM (titrated, usually from 46.1 µM), most hits filed as activators; note: nearly all actives have a fitted effect of over 45% in size
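Temperature-sensitive fusion-defective S. cerevisiae (e.g. fzo1-1, mgm1-5) were grown with compound in YPEG medium (3% ethanol, 3% glycerol) for 48 hours at 37C. Growth rescue was measured as viability by CellTiterGlo luminescence after 10 minutes at ambient.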
BRCA1 expr up: activators of BRCA1 expression | MCF7-BRCA1-FFLuc reporter, luminescence, 48 h; response scale: scaled: vehicle 0%, 10 µM genistein 100% | Potency, µM (doses to about 46.1 µM), hits mostly activators | actives 1.1% (n = 380,000); note: nearly all actives have a fitted effect of over 80% in size
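Quantitative HTS in MCF7 cells stably reporting BRCA1 expression via firefly luciferase. Compound treatment lasts 48 h at 37 °C in phenol-red free MEM. Activation is expressed relative to genistein at 10 microM and DMSO.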
Numbers stand for hits; n = inactive; u = inconclusive; x = no result given; [ ] = another dose, or the depositor's remark. A selection: hits, their analogues and other compounds. The true share with any hit is near 2.8%. Calls come from the whole dose curve; as a rule, active = well fitted curve in the direction sought with a large enough effect; inconclusive = small, poorly fitted or top-dose-only effect, or another doubt; inactive = no such curve, though single readings can be large; an effect the other way counts as inactive or inconclusive.

SMILES | GLP-1R agonist | HEK293 tox | GLP1R inv ag | Mito fusion yeast | BRCA1 expr up
COc1cccc(CNC(=O)COC(=O)C23CC4CC(CC(Cl)(C4)C2)C3)c1 | n | n | n | x | n
Cc1cc(C)n(-c2ccc(C(=O)Nc3sccc3C(N)=O)cc2)n1 | n | n | n | n | 1µM
C/C(=N\NC(N)=S)c1ccc(Cl)s1 | n | u | 3.16µM | n | n
CCCOc1cccc(NC(=O)c2c(-c3ccccc3Cl)noc2C)c1 | x | n | u | x | x
CCOc1ccc(C)cc1-n1nc2ccccc2n1 | n | n | u | n | n
CC(C)(C)C(O)C(Cc1ccccc1Cl)n1cncn1 (centres undefined) | n | n | n | 10µM | n
CCCCNC(=O)C1=C(N)C(C(=O)Nc2ccc(C)c(S(=O)(=O)N3CCCCC3)c2)SC1=Nc1ccc(C)cc1C (centres undefined) | n | n | 13µM | n | n
Cc1ccc(NC(=O)C2SC(=Nc3ccccc3)C(C(=O)Nc3ccc(Cl)cc3)=C2N)cc1 (centres undefined) | n | n | u | n | n
Cc1cc(C)n(-c2ccc(C(=O)Nc3nnc(C)s3)cc2)n1 | n | n | n | n | n
COCCCNC(=O)c1ccccc1Oc1ccccc1 | n | n | n | n | n
CC1CCN(CC(=O)Nc2nc(-c3ccccc3)cs2)CC1 | n | n | 5.6µM | n | n
CC(C)n1cc(/C=C2\NC(=O)N(c3cccc(Cl)c3)C2=O)c2ccccc21 | n | n | 3.98µM | n | n
O=C(Nc1ccccc1N1CCCCC1)c1ccco1 | n | n | 11µM | n | n
Cc1cc(S(=O)(=O)N2CCCC2)ccc1OCC(=O)N1CCOCC1 | n | n | n | n | n
CCOCC(=O)Nc1nc(C)cc(C)n1 | n | n | n | n | n
C=CCC[C@H](Cc1ccc(F)cc1)C(=O)OC[C@@H](Cc1c[nH]c2ccccc12)NC(=O)[C@@H](CC=C)CC(=O)N[C@@H](CO)Cc1ccccc1 | n | u | 7.08µM | x | n
COc1ccc(C(C(=O)NCc2ccccc2)N(C(=O)Cn2nnc3ccccc32)c2ccc(F)cc2)cc1 (centres undefined) | x | n | n | x | x
CCCc1ccc(OC(C)C(=O)Nc2sc3c(c2C(=O)OC)CCCCC3)cc1 (centres undefined) | x | n | n | x | x
C[n+]1cc[nH]c1SCC(=O)c1ccccc1 | n | n | n | n | u
CC(C)(C)CNC(=O)C1(C)CCN1C(=O)Cc1ccc(-c2ccccc2)cc1 (centres undefined) | n | n | u | x | n
CN1CCN(c2ccccc2NC(=O)c2ccc(OCc3ccccc3)cc2)CC1 | n | u | 11µM | n | n
CC(=O)OCC#CCSc1nc2ccccc2n1C | n | n | n | n | n
CC(C)CNC(=O)/C(C#N)=C1\N=C(NC(=O)c2ccco2)c2ccccc21 | n | n | n | n | n
O=C(CN1CCC(NC(=O)Cc2ccccc2)CC1)Nc1ccccc1Br | n | n | n | n | n
O=C(CCN1CCOCC1)c1ccc(Cl)cc1 | n | n | n | n | n
SMILES | GLP-1R agonist | HEK293 tox | GLP1R inv ag | Mito fusion yeast | BRCA1 expr up
Cc1ccccc1NC(=O)CSc1nnc2ccc(-c3ccccn3)nn12 | n | n | n | n | n
Cc1cc(N2CCN(C)CC2)nc2ccc(NC(=O)Nc3ccccc3)cc12 | x | n | u | x | x
Cc1cc(/C=N/NC(N)=S)c(C)n1-c1cccc(Cl)c1 | n | u | u | n | n
Clc1ccc(CN2C3=NCCCN3c3ccccc32)cc1 | n | n | u | u | n
COc1ccc(NC(=O)CN2CCC(NC(=O)C3CCCCC3)CC2)c([N+](=O)[O-])c1 | n | n | n | n | n
Cc1ccccc1C(=O)N1CCN(c2ccc(NC(=O)CSc3ccc(Cl)cc3)cc2)CC1 | n | n | 7.08µM | n | n
O=c1oc(-c2cccs2)nc2sc3c(c12)CCCC3 | n | n | n | n | n
CN(CC(=O)Nc1c(Cl)cccc1Cl)C(=O)c1cc(-c2cccs2)nn1-c1ccccc1 | n | n | u | 20µM | n
COc1ccc(NC(=O)/C=C/c2cccc(F)c2)cn1 | n | n[1.53 µM] | u | n | 7.08µM
O=C1c2ccccc2C(=O)C1c1ccncc1 | n | n | u | n | n
COc1ccc2[nH]c(C(=O)Nc3ccc(C)c(F)c3)cc2c1 | n | n | n | n | 3.5µM
CC(C)(C)CC(=O)Nc1cccc(-c2cn3cccnc3n2)c1 | n | n | n | n | 8.9µM
CCn1cnc2cc(NCc3ccc(Br)cc3)ccc21 | n | n | n | n | 4.5µM
O=C(Nn1c(SCc2cccc([N+](=O)[O-])c2)nc2ccccc2c1=O)c1ccccc1 | n | n[1.53 µM] | n | n | n
CC1=C(C(=O)OCc2ccccc2)C(c2ccc(C)o2)C2=C(CCCC2=O)N1 (centres undefined) | n | n | n | n | n
O=C(CS(=O)(=O)c1nc(-c2ccc(Cl)cc2)cn1-c1ccccc1)Nc1cccc(Cl)c1 | x | n | u | x | x
CC(C)(C)OC(=O)N1CCN(c2ccc(NC(=O)Cn3nnc(-c4ccccc4)n3)cc2)CC1 | n | u | u | n | n
CCOC(=O)c1ccc(NC(=S)Nc2cccc(C)n2)cc1 | n | 1.26µM | n | n | n
Cc1nc(NC(C)C(=O)O)c2nc(C)oc2n1 (centres undefined) | n | n | n | n | n
O=C(N/N=C/c1c(F)cccc1Cl)C1CC1 | n | n | n | n | n
Cc1ccc(NC(=S)Nc2ccc3nc(-c4ccccn4)c(-c4ccccn4)nc3c2)cc1C | n | n | n | n | n
COc1ccc(C#Cc2c(C=O)n(C)c3ccccc23)cc1 | n | n | u | n | n
COc1ccc(-c2nnc(SCC(=O)c3cccs3)o2)cc1 | n | n | n | n | 7.1µM
Cc1cc(C)n(-c2nc(NCCO)c3c4c(sc3n2)CCCC4)n1 | n | u | 4.47µM | n | n
COc1ccc(Br)cc1/C=C/C(=O)Nc1ccc(C)cc1 | n | n | 4.47µM | u | n
COc1ccccc1NS(=O)(=O)c1cc(C(=O)NCC(c2ccco2)N2CCCCC2)ccc1C (centres undefined) | n | n | 10µM | n | n
COc1cc(SC)ccc1C(=O)N(CC(=O)Nc1ccccc1Br)Cc1ccco1 | n | n | 10µM | n | n
Cc1cc(C(=O)NCc2csc(-c3ccccc3)n2)no1 | n | n | n | n | 10µM
Cc1ccc(-c2noc(CN3CCCCC3)n2)cc1 | n | n | n | n | 2.51µM
